Pf growth 96h = P. falciparum growth inhibition at 96 hours | P. falciparum luciferase reporter growth, 96 h | Potency, µM (series often up to 28.7 µM), actives largely listed as inhibitors | 6.9% of 320,000 active
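Infected RBCs, 2% Hct / 0.05% parasitemia final; luciferase-reporter P. falciparum; cpd 96 h, 37 C, 5% CO2; luciferase detection reagent; luminescence.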
AMA1-RON2 inh = AMA1-RON2 (P. falciparum) interaction inhibition; AlphaScreen AMA1-biotinylated RON2 peptide binding; Potency, µM (top dose mostly 58.2 µM), usual class: inhibitors; 0.2% of 360,000 active; also: nearly all actives have a fitted effect of over 45% in size
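AMA1 (3D7) with his tag at 25 nM final met compounds first, then biotinylated RON2 peptide at 25 nM; detection used donor plus acceptor beads, 10 µg/mL apiece, read by AlphaScreen after 30 min at room temperature.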
Pf growth 48h = inhibits P. falciparum growth in the first generation, 48 h; 5.9% of 310,000 active; Potency, µM (series often up to 28.7 µM), hits mostly inhibitors; P. falciparum luciferase growth in erythrocytes, 48 h
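Cell-based growth assay: transgenic P. falciparum expressing firefly luciferase, cultured in red cells within RPMI 1640 containing 0.5% w/v Albumax, 24 mM bicarbonate and gentamycin. A drop in luciferase activity indicates inhibition.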
NS1 inh = blocks influenza NS1 protein function. 0.4% of 270,000 active. AID 2326. Potency, µM (doses to about 46.1 µM); calls by dose curve; also: actives are rising curves; nearly all actives have a fitted effect of over 50% in size
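Compounds were scored for reversing the slow growth caused by influenza A NS1 in S. cerevisiae, measured by optical density at 600 nm. Assay medium contained 2% galactose at pH 6.0; NS1-free yeast of the same strain were the positive control.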
Sm TGR block = blocks Schistosoma mansoni thioredoxin glutathione reductase; Q962Y6; purified TGR, DTNB reduction, TNB absorbance 405 nm; Potency, µM (highest dose often 114 µM), hits mostly inhibitors; 3% of 360,000 active; AID 485364; also: nearly all actives have a fitted effect of over 60% in size
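Kinetic colorimetric format: TGR-catalysed, NADPH-driven DTNB reduction monitored via TNB absorbance. Enzyme dispensed at 20 nM; compound exposure 15 min at room temperature before reaction start.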
Numbers stand for hits; i = inactive; ? = inconclusive; nt = no result given; [ ] = dose if it differs, or a comment. The list is not random: actives were taken first. Their share in the collection is about 11%. Unless noted, calls follow the shape of the dose curve; as a rule, active = well fitted curve in the direction sought with a large enough effect; inconclusive = small, poorly fitted or top-dose-only effect, or another doubt; inactive = no such curve, though single readings can be large; an effect the other way counts as inactive or inconclusive.

SMILES	Pf growth 96h	AMA1-RON2 inh	Pf growth 48h	NS1 inh	Sm TGR block
O=C(NCCCO)Nc1ccc2nc(-c3ccco3)c(-c3ccco3)nc2c1	nt	nt	i	?	0.28µM
O=C(CCC1N=C2c3ccccc3N=C(SCc3ccc(F)cc3)N2C1=O)NCc1ccc(F)cc1 (stereo not given)	nt	nt	nt	nt	i
CS(=O)Cc1cc(Sc2ccccc2)nc(-c2cccnc2)n1 (stereo not given)	?	i	i	nt	i
O=C(Nc1ccc(S(=O)(=O)Nc2ncccn2)cc1)C(F)(F)F	i	i	i	i	i
CCCCCC(=O)Nc1cc(S(=O)(=O)N2CCCCC2)ccc1N1CCOCC1	?	i	13.1µM	i	i
COc1ccc(C(O)(CC(C)C)C(CN2CCOCC2)c2ccccc2)cc1 (stereo not given)	?	i	12µM	i	i
CCC(Cc1ccccc1)NS(=O)(=O)c1ccc2c(c1)NC(=O)C(C)S2 (stereo not given)	14.7µM	i	i	i	?
COC(=O)c1ccccc1NC(=O)c1cc([N+](=O)[O-])nn1Cc1ccccc1	0.66µM	i	i	i	i
COc1cccc(OCC(=O)Nc2c(C(=O)Nc3ccc(OC)cc3OC)oc3ccccc23)c1	nt	nt	nt	i	nt
CC(=O)c1cccc(OCc2cc(C(=O)NC3CCN(Cc4ccccc4)CC3)no2)c1	12µM	i	i	i	i
COc1ccc(CNCCc2c[nH]c3ccccc23)c(OC)c1C	2.94µM	?	?	i	i
COc1ccc(S(=O)(=O)N2CCN(c3ccccn3)CC2)cc1OC	i	i	i	i	i
O=C(O)c1ccccc1C(=O)c1ccc(N2CCOCC2)c([N+](=O)[O-])c1	?	i	i	i	nt
CNc1cc(CSC)nc(SCc2ccc(Cl)cc2Cl)n1	?	?	?	i	i
CCOC(=O)Cn1c(=O)oc2cc(S(=O)(=O)N3CCN(c4ccccc4F)CC3)ccc21	nt	nt	nt	nt	i
O=C(Nc1ccc(Cl)cc1)OCCn1nnnc1C(c1ccccc1Cl)N1CCOCC1 (stereo not given)	?	i	15µM	i	i
CC(=O)NCCC(=O)Nc1cc(S(=O)(=O)N2CCCCC2)ccc1N1CCCCC1	1.17µM	i	1.17µM	nt	i
CCn1cc2nc(SCC(=O)Nc3ccc(C)cc3C)n(Cc3ccc(C)cc3)c(=O)c2n1	nt	nt	nt	nt	i
COCCn1c(N)c(N(Cc2ccccc2)C(=O)c2cc3ccccc3o2)c(=O)[nH]c1=O	i	i	i	nt	i
CCOC(=O)c1ccccc1NC(=O)COc1coc(CN2CCc3ccccc32)cc1=O	12µM	?	?	nt	i
Cc1sc(NC(=O)CN2CCOCC2)nc1-c1ccc2c(c1)CCN2S(=O)(=O)c1ccccc1	nt	i	12µM	i	i
Cc1cn2c(=O)c(S(=O)(=O)NC(C)c3ccccc3)c(C)nc2s1 (stereo not given)	nt	nt	nt	nt	i
O=S(=O)(c1cccc(C(F)(F)F)c1)N1CCN(c2nnnn2-c2ccccc2)CC1	8.28µM	i	i	i	i
CCOC(=O)c1cn(CC(=O)Nc2ccc(OC)cc2OC)nn1	i	i	i	nt	i
CC1Sc2ccc(S(=O)(=O)N3CCC(C(=O)N(C)Cc4ccccc4)CC3)cc2NC1=O (stereo not given)	5.86µM	i	9.28µM	i	i
SMILES	Pf growth 96h	AMA1-RON2 inh	Pf growth 48h	NS1 inh	Sm TGR block
COC(=O)c1cc2oc(C)cc2n1Cc1c(C)cc(C)cc1C	nt	nt	nt	nt	i
CC(=O)Nc1ccc(S(=O)(=O)N2CCN(c3nnnn3-c3ccccc3)CC2)cc1	i	i	i	i	i
COCCN1C(=O)COc2ccccc2C1C(=O)NC1CCCCC1 (stereo not given)	nt	i	nt	nt	nt
Cc1ccc(C(O)P(=O)(OC2CCCCC2)OC2CCCCC2)cc1 (stereo not given)	?	i	nt	i	i
CC(C)(C)NC(=O)Cn1c(=O)oc2cc(S(=O)(=O)N3CCc4ccccc43)ccc21	1.5µM	i	nt	?	i
COc1ccc(NC(=O)Cc2ccccc2F)cc1S(=O)(=O)N1CCCCC1	?	i	?	nt	i
O=C(Nc1nc2ccccc2n1CCN1CCOCC1)c1ccc(Cl)cc1	?	i	13.1µM	i	i
CS(=O)(=O)c1ccc(C(=O)Nc2nc(-c3ccco3)c(-c3ccco3)s2)cc1	i	?	i	nt	3.55µM
Cc1ccc(-c2nn(-c3ccc(F)cc3)cc2C(=O)NCC2CCCO2)cc1 (stereo not given)	?	i	i	nt	50.1µM
O=C(NCCN1CCOCC1)c1ccc2c(c1)N(Cc1ccccc1F)C(=O)c1ccccc1S2	?	i	?	nt	i
NC(=S)N=Nc1ccc(NN=C(N)N)cc1	?	?	1.2µM	i	50µM
O=C1/C(=C/c2ccco2)Oc2c1ccc(O)c2CN1CCCCC1	?	?	?	i	?
COC(=O)c1ccccc1NC(=O)CCCN1C(=O)C(c2ccccc2)Oc2cccnc21 (stereo not given)	?	i	i	i	i
O=C(Nc1ccc(N2CCOCC2)cc1)Nc1ccc2nc(-c3ccco3)c(-c3ccco3)nc2c1	i	i	?	i	4.5µM
O=C(Nc1nc(-c2ccco2)c(-c2ccco2)s1)C1CCC1	?	?	i	i	?
CC(=O)c1ccc(N2CCN(S(=O)(=O)c3ccc4c(c3)CC(C)N4C(=O)C3CC3)CC2)cc1 (stereo not given)	?	i	7.38µM	i	i
CCN(CC)C(=O)Oc1ccc2c(c1)O/C(=C\c1ccco1)C2=O	i	i	i	i	i
O=c1[nH]cc(F)c(=O)[nH]1	4.7µM	i	6.6µM	i	i
O=C(c1ccc(N2CCCC2)c([N+](=O)[O-])c1)N1CCN(S(=O)(=O)c2ccccc2)CC1	?	i	10.4µM	nt	i
COC(=O)c1scc(C#N)c1N/N=C(\C#N)S(=O)(=O)c1ccc(Cl)cc1	i	i	i	i	32µM
COc1cc(OC)c(OC)cc1CNCCCSc1nnnn1C	nt	nt	nt	nt	i
CCOc1ccccc1NC(=O)C(=O)N/N=C/c1cc(Br)ccc1O	i	i	2.3µM	nt	i
O=C(CCS(=O)(=O)c1cc2c(cc1Cl)NC(=O)CO2)NCc1ccccc1Cl	nt	nt	nt	nt	i
O=C(NC1CC2CCCC(C1)N2S(=O)(=O)c1ccccc1)c1ccco1 (stereo not given)	i	i	?	i	?
O=C(C1=C[C@@H](c2ccc(C(F)(F)F)cc2)C[C@@H](OCc2ccc(CO)cc2)O1)N1CCN(Cc2ccc3c(c2)OCO3)CC1	2.3µM	i	?	i	i
O=C(Nc1nc2ccccc2n1CCN1CCCCC1)c1ccc(Cl)cc1	i	nt	nt	i	i
CN1/C(=C/c2cccc[n+]2C)Sc2ccccc21	i	i	1.17µM	i	i
COc1ccc(CCNC(=O)CSc2cc(=O)[nH]c(N)n2)cc1OC	12µM	i	i	i	i
COc1ccc2[nH]c(=O)c(CNc3cc(C)ccc3C)cc2c1	i	i	i	i	i
COc1ccc(OC)c(C2c3[nH]c4ccccc4c3C[C@H]3C(=O)N(CCCOC(C)C)CC(=O)N23)c1 (stereo not given in full)	12µM	i	7.4µM	i	i

Assay outcomes: PubChem, National Center for Advancing Translational Sciences (NCATS)
